An excerpt weighted towards active compounds, which were near 8.9% of everything screened.
NPSR antag – blocks cAMP signaling of the human neuropeptide S receptor. Q6W5P4. CHO-NPSR cells, cAMP TR-FRET, antagonist mode. Potency, µM (series often up to 38.3 µM), most hits filed as inhibitors. 220,000 tested, 1% active. AID 1461; further: nearly all actives have a fitted effect of over 50% in size
IMPase cell inh – membrane-permeable compound that blocks inositol monophosphatase; AID 901; 120,000 tested, under 10 active; CHO-M1 cells, IP1 accumulation, HTRF TR-FRET ratio; P97697; inhibition (IP1 accumulation), % at 46.1 µM; active means well fitted curve in the direction sought with a large enough effect in the signal ratio, not every such curve was filed as active; inconclusive means small, poorly fitted or top-dose-only effect, or a change in a side signal; inactive means no such curve, though single readings can be large or run the other way; the % refers to the signal ratio;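 further: cells stimulated with carbachol in lithium chloride buffer; higher means more IMPase inhibition seen as more IP1 and lower FRET ratio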
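Measured: the HTRF emission ratio (665/620 nm) plus the 620 nm donor channel, each fitted to the Hill equation to give AC50. Cells were CHO-M1 given compounds up to 46 uM and a 30 min carbachol stimulation at 37C.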
ALDH1A1 inh – blocks purified human ALDH1A1 activity | Potency, µM (doses to about 75.3 µM), most hits filed as inhibitors | 220,000 tested, 7.3% active | Purified ALDH1A1, NADH fluorescence, propionaldehyde substrate | P00352; active means well fitted inhibition curve with a large enough effect, not every such curve was filed as active; inconclusive means small, poorly fitted or top-dose-only effect, or another doubt; inactive means no such curve, though single readings can be large or run the other way
ALOX12 inhib – 12-hLO (ALOX12) enzyme inhibition; P18054; purified 12-hLO, xylenol orange hydroperoxide absorbance; Potency, µM (series often up to 57.1 µM), actives largely listed as inhibitors; 150,000 tested, 0.12% active; AID 1452; further: nearly all actives have a fitted effect of over 55% in size
Target sequence (P18054 whole entry, looked up): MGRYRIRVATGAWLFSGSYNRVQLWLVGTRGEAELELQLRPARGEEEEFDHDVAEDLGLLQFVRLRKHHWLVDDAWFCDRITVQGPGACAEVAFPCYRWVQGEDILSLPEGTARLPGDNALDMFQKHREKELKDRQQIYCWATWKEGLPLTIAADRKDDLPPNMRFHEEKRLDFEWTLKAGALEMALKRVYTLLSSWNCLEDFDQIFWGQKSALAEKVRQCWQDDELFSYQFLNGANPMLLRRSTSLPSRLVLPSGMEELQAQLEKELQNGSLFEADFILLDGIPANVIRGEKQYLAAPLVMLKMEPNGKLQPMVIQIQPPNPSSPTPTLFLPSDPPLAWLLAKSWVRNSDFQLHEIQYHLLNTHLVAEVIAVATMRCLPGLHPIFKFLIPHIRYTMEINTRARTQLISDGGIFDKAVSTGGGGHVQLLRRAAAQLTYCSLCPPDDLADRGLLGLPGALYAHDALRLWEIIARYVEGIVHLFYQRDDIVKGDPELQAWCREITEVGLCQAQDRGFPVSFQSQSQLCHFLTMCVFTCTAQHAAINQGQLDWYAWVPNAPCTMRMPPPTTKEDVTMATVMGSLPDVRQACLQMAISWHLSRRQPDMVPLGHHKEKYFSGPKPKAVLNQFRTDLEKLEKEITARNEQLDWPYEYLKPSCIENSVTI
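Lipoxygenase turnover measured by absorbance at 573 and 405 nm after Fe-XO development. Human 12hLO 150 nM, arachidonate 40 uM, pH 7.0 Hepes buffer with detergent; 15 min compound preincubation, 30 min reaction.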
HPGD block – blocks human HPGD enzyme activity; purified HPGD, NADH fluorescence kinetic, PGE2 substrate; Potency, µM, usual class: inhibitors; 150,000 tested, 4.3% active; AID 894; active means well fitted inhibition curve with a large enough effect, not every such curve was filed as active; inconclusive means small, poorly fitted or top-dose-only effect, or another doubt; inactive means no such curve, though single readings can be large or run the other way
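NADH formation kinetics: reaction with 30 uM PGE2 and 1 mM NAD+ (final), 20 nM enzyme, Tris-HCl pH 8 with Tween 20, after 15 min compound preincubation at room temperature. Fluorescence change, last versus first of five reads.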
IMPase Li cell – IMPase inhibition in cells with lithium potentiation; CHO-M1 cells, IP1 TR-FRET (IP-One), carbachol + lithium; Potency, µM (doses to about 59.4 µM), actives largely listed as inhibitors; 210,000 tested, 0.35% active; AID 1457;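 further: IP1 builds up when IMPase is blocked and the TR-FRET signal falls; nearly all actives have a fitted effect of over 50% in size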
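Steps: plate 2000 CHO-M1 cells per well and culture 16–30 h; add compound and lithium; incubate 30 min, 37C; add d2-IP1 tracer and Eu cryptate anti-IP1 antibody in lysis buffer; read after 10 min at room temperature.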
Hits are given with their value; [ ] = remark or other dose. Unless noted, the call rests on the fitted dose curve; in most records, active means well fitted curve in the direction sought with a large enough effect; inconclusive means small, poorly fitted or top-dose-only effect, or another doubt; inactive means no such curve, though single readings can be large; an effect the other way counts as inactive or inconclusive.

`CCc1ccc(/C=C(/C#N)C(N)=S)s1` gave NPSR antag inactive, ALDH1A1 inh inconclusive and IMPase Li cell inactive.
Screening O=C(O)/C(=C\c1ccccc1)c1ccccc1 returned NPSR antag inactive, ALDH1A1 inh inactive[13.5 µM], ALOX12 inhib inactive[11.4 µM], HPGD block inactive and IMPase Li cell inactive.
Screening COC(=O)c1[nH]c2ccc(C)cc2c1NC(=O)CN1CCc2cc(OC)c(OC)cc2C1 returned NPSR antag inactive, IMPase cell inh inactive, ALDH1A1 inh inconclusive, ALOX12 inhib inactive, HPGD block inconclusive and IMPase Li cell inactive.
For Cc1ccc(Nc2nc3nonc3[nH]c2=O)cc1 the results were NPSR antag inactive, IMPase cell inh inactive, ALDH1A1 inh inactive, ALOX12 inhib inactive, HPGD block inactive and IMPase Li cell inactive.
For O=C(NCC1CCN(S(=O)(=O)c2ccccc2)CC1)Nc1ccc(F)cc1 the results were NPSR antag inactive and ALDH1A1 inh inconclusive.
CC(Cl)C(=O)Nc1ccccc1C#N (centres undefined) was read as NPSR antag inactive, ALDH1A1 inh inactive, ALOX12 inhib inactive, HPGD block inactive and IMPase Li cell inactive.
`CC(C)(C)c1ccc(-c2n[nH]c(=S)n2/N=C/c2ccncc2)cc1` gave NPSR antag inactive, ALDH1A1 inh inactive, ALOX12 inhib inactive, HPGD block 11µM and IMPase Li cell inactive.
`Cc1nn(Cc2ccccc2)c(Cl)c1C(=O)NCCc1ccccc1` gave NPSR antag inactive, IMPase cell inh inactive, ALDH1A1 inh inactive, ALOX12 inhib inactive, HPGD block inactive and IMPase Li cell inactive.
Screening O=c1[nH]c(SCc2cccc(F)c2)nc2c1CCCC2 returned NPSR antag inactive, ALDH1A1 inh inactive, ALOX12 inhib inactive, HPGD block 7.1µM and IMPase Li cell inactive.
For COc1ccc2nc3c(c([Si](C)(C)C(C)(C)C)c2c1)Cn1c-3cccc1=O the results were ALDH1A1 inh 22.4µM, ALOX12 inhib inactive, HPGD block inconclusive and IMPase Li cell inactive.
`CCOC(=O)C1(CCCc2ccccc2)CCN(C(=O)C2=C(C)OCCO2)CC1` gave NPSR antag inactive, ALDH1A1 inh 3.2µM and IMPase Li cell inactive.
`O=C(Nc1cccc(Oc2ccc3c(c2)C(=O)NC3=O)c1)c1ccco1` gave NPSR antag inactive, IMPase cell inh inactive[1.84 µM], ALDH1A1 inh inactive, ALOX12 inhib inactive, HPGD block 20µM and IMPase Li cell inactive.
Screening CCCc1nc2ccccc2c(=O)n1-c1c(C)n(C)n(-c2ccccc2)c1=O returned NPSR antag inactive, IMPase cell inh inactive, ALDH1A1 inh inactive, ALOX12 inhib inactive, HPGD block inactive and IMPase Li cell inactive.
`O=S(=O)(NCC1CCCO1)c1ccc2oc3ccc(S(=O)(=O)NCC4CCCO4)cc3c2c1` (centres undefined) gave NPSR antag inactive, IMPase cell inh inactive, ALDH1A1 inh inactive, ALOX12 inhib inactive, HPGD block inactive and IMPase Li cell inactive.
Screening CCCCCCCOC(=O)c1ccc(OC(=O)c2cccnc2)cc1 returned NPSR antag inactive, IMPase cell inh inactive, ALDH1A1 inh inconclusive, ALOX12 inhib inactive, HPGD block 22.4µM and IMPase Li cell inactive.
`O=C(COc1ccccc1O)Nc1ccccc1Cl` gave NPSR antag inactive, IMPase cell inh inactive, ALDH1A1 inh inconclusive, ALOX12 inhib inactive, HPGD block 18µM and IMPase Li cell inactive.
`COCCNC(C(=O)Nc1cc(Cl)cc(Cl)c1)c1ccccc1` (centres undefined) gave NPSR antag inactive, IMPase cell inh inactive, ALDH1A1 inh 14.1µM, ALOX12 inhib inactive, HPGD block inactive and IMPase Li cell inactive.
COc1ccc(OC)c(-c2c3cc(O)c(=O)cc-3oc3cc(O)c(O)cc23)c1 was read as NPSR antag inactive, ALDH1A1 inh inconclusive, ALOX12 inhib inconclusive, HPGD block 14µM and IMPase Li cell inactive.
N#Cc1c(-n2cccc2C=O)sc2c1CCCC2 was read as NPSR antag inactive, ALDH1A1 inh 32µM and IMPase Li cell inactive.
`CS(=O)(=O)c1cc([N+](=O)[O-])c(Sc2nc3ccccc3[nH]2)c([N+](=O)[O-])c1` gave NPSR antag inconclusive, IMPase cell inh inactive, ALDH1A1 inh 8.9µM, ALOX12 inhib inconclusive, HPGD block 3.5µM and IMPase Li cell inactive.
`COc1ccc(S(=O)(=O)N2CCCCC2)cc1` gave NPSR antag inactive, IMPase cell inh inconclusive, ALDH1A1 inh inactive, ALOX12 inhib inactive, HPGD block inactive and IMPase Li cell inactive.
`CCCCCOC(=O)c1ccc(OC(=O)c2cncc(Br)c2)cc1` gave NPSR antag inactive, IMPase cell inh inactive, ALDH1A1 inh inactive, ALOX12 inhib inactive, HPGD block inactive and IMPase Li cell inactive.
For O=C(CSc1nnc(COc2ccccc2F)n1-c1ccccc1)NC1CCS(=O)(=O)C1 (centres undefined) the results were NPSR antag inactive, ALDH1A1 inh inactive, ALOX12 inhib inactive, HPGD block inactive and IMPase Li cell inactive.
For CC(C)(C)Nc1nc(Cl)nc(N(C#N)CN2C(=O)c3ccccc3S2(=O)=O)n1 the results were NPSR antag inactive, ALDH1A1 inh inactive and IMPase Li cell inactive.
NC(C(=O)NC1C(=O)N2C(C(=O)O)=C(Cl)CSC12)c1ccccc1 (centres undefined) was read as ALDH1A1 inh 16µM, ALOX12 inhib inactive, HPGD block inconclusive and IMPase Li cell inactive.
Cc1cc2c(N3CCCCC3C)ncnc2s1 (centres undefined) was read as NPSR antag inactive, IMPase cell inh inactive, ALDH1A1 inh inactive, ALOX12 inhib inactive, HPGD block inactive and IMPase Li cell inactive.
`Clc1ccccc1OCc1nn2c(-c3ccncc3)nnc2s1` gave NPSR antag inactive, IMPase cell inh inactive, ALDH1A1 inh inconclusive, ALOX12 inhib inactive, HPGD block 3.98µM and IMPase Li cell inactive.
Screening CCOc1ccccc1Nc1ccc(C(=O)O)cc1NC(C)=O returned NPSR antag inactive, IMPase cell inh inactive, ALDH1A1 inh inconclusive, ALOX12 inhib inactive, HPGD block 22µM and IMPase Li cell inactive.
For Cc1cccc(C(=O)O/N=C2\CCSc3ccc(C)cc32)c1 the results were NPSR antag inactive, IMPase cell inh inconclusive, ALDH1A1 inh inactive, ALOX12 inhib inactive, HPGD block inactive and IMPase Li cell inactive.
`CC1CCc2nc(NC(=O)CN3CCN(Cc4ccc5c(c4)OCO5)CC3)sc2C1` (centres undefined) gave NPSR antag inactive, IMPase cell inh inactive, ALDH1A1 inh 14.1µM, ALOX12 inhib inactive, HPGD block inactive and IMPase Li cell inactive.
For Oc1ccccc1C1Nc2cccc3cccc(c23)N1 the results were NPSR antag inactive, IMPase cell inh inactive, ALDH1A1 inh 24µM, ALOX12 inhib inconclusive, HPGD block inconclusive and IMPase Li cell inactive.

Bioassay records from PubChem BioAssay.
